Screening results from PubChem BioAssay.
Pol iota inh = DNA polymerase iota (human) inhibition; AID 588590; 390,000 compounds, 1% hits; Potency, µM (doses to about 115 µM), for inactives: at the top dose activity, negative = inhibition, usual class: inhibitors; Pol iota fluorescent replication assay, 10 min; further: potency means the concentration at half of the fitted maximal effect
Target sequence (Q9UNA4 whole entry, looked up): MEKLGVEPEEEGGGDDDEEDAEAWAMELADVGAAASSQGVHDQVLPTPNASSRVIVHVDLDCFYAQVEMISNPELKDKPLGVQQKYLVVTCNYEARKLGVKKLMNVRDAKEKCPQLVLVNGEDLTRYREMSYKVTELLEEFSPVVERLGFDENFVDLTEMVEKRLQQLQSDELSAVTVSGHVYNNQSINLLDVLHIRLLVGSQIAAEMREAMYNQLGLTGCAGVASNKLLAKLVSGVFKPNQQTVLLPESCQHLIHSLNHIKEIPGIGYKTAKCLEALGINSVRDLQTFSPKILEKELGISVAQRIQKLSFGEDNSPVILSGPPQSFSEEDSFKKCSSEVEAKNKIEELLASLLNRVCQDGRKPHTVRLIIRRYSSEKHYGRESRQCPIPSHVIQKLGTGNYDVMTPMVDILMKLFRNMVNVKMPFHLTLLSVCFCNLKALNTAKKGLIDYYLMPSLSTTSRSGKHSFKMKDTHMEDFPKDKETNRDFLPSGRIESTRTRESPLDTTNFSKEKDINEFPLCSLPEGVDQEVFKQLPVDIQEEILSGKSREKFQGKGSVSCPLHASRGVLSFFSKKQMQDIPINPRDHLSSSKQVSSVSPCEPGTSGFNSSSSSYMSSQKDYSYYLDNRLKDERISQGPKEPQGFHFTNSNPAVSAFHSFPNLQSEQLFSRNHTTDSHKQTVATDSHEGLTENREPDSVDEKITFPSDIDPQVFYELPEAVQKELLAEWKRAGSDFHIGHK
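Pol iota at 10 nM preincubated 15 min with compounds at room temperature; reaction started with fluorescent substrate, 50 nM final. Fluorescence read kinetically at 0 and 10 min; buffer-only wells as negative control.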
Pol beta inh = blocks human DNA polymerase beta activity. P06746. Pol beta primer extension/strand displacement, fluorescence kinetic. Potency, µM (highest dose often 114 µM), without a hit: at the top dose activity change, negative = inhibition, usual class: inhibitors. 340,000 compounds, 1.3% hits. AID 485314; further: potency means the concentration at half of the fitted maximal effect; on the % scale 0 is the no-effect control and ±100 the full control effect
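Homogeneous kinetic assay of primer extension and strand displacement by 10 nM Pol beta, preincubated 15 min at room temperature with compound before 50 nM substrate (final) was added. Read at 0 and 10 min; four-parameter Hill fit.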
WRN helicase inh = blocks human WRN helicase | AID 651768 | WRN helicase unwinding, fluorescent forked duplex, kinetic | Q14191 | Potency, µM (doses to about 114 µM), without a hit: at the highest dose activity change, negative = inhibition, hits mostly inhibitors | 360,000 compounds, 0.46% hits; further: potency means the concentration at half of the fitted maximal effect; on the % scale 0 is the no-effect control and ±100 the full control effect; nearly all actives have a fitted effect of over 55% in size
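Primary qHTS, 1536-well format. 20 nM WRN + compound, 15 min RT; start with 100 nM forked fluorophore/quencher duplex, 2 mM ATP (final); kinetic read ex 525/em 598 nm.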
Pol kappa inh-1 = DNA polymerase kappa (human) inhibition; Q9UBT6; purified Pol kappa, fluorescent DNA synthesis assay, 10 min; Potency, µM (titrated, usually from 107 µM), inactives show at the top dose activity, negative = inhibition, actives largely listed as inhibitors; 400,000 compounds, 0.53% hits; further: potency means the concentration at half of the fitted maximal effect; on the % scale 0 is the no-effect control and ±100 the full control effect
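Kinetic fluorescence readout at 0 and 10 min followed reaction start with substrate at 50 nM final. Beforehand, enzyme (10 nM Pol kappa) stood 15 min with compound at room temperature; buffer-only wells were negative controls.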
PI5P4Ka inh = inhibitors of human PI5P4K alpha | P48426 | AID 652105 | max response, % | 330,000 compounds, 1.2% hits | PI5P4Kalpha enzyme, ADP-Glo luminescence, 60 min; stronger effect = lower value; active means max response of -50% or lower; inconclusive means between -30% and -50%; inactive means -30% or higher; further: value at the top dose of about 77 µM; on the % scale 0 is the no-effect control and ±100 the full control effect
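Enzyme plus substrate dispensed, test compounds pinned in, then ATP (5 microM final) added. After 60 min at RT, ADP-Glo reagent 1 for 45 min and reagent 2 for 30 min preceded luminescence imaging.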
Pol eta inh-1 = DNA polymerase eta (human) inhibition | Q9Y253 | recombinant Pol eta, fluorescent DNA replication assay | Potency, µM (series often up to 114 µM), without a hit: at the top dose activity change, negative = inhibition, actives largely listed as inhibitors | 390,000 compounds, 1.2% hits; further: potency means the concentration at half of the fitted maximal effect; on the % scale 0 is the no-effect control and ±100 the full control effect
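Pol eta (10 nM) was preincubated with compounds for 15 min at room temperature, after which fluorescent replication substrate (50 nM final) was added to start the reaction. Fluorescence was read kinetically at 0 and 10 min.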
TbPGK inh = blocks T. brucei phosphoglycerate kinase. shares compounds with Pol kappa inh-1. TbPGK coupled GAPDH assay, Kinase-Glo luminescence. Potency, µM (top dose mostly 57.5 µM), for inactives: top-dose activity change, negative = inhibition, most hits filed as inhibitors. 500 compounds, 79% hits; further: potency means the concentration at half of the fitted maximal effect; on the % scale 0 is the no-effect control and ±100 the full control effect; nearly all actives have a fitted effect of over 65% in size
Pol iota confirm = Inhibitors of human DNA polymerase iota, confirmation | Potency, µM, most hits filed as inhibitors | Pol iota primer extension, TAMRA/BHQ fluorescence | shares compounds with Pol kappa inh-1 | 1,500 compounds, 77% hits; further: potency means the concentration at half of the fitted maximal effect
Pol kappa inh-2 = confirmation of human DNA polymerase kappa inhibitors; shares compounds with Pol eta inh-1; purified Pol-kappa, fluorescent strand-displacement substrate; Potency, µM, most hits filed as inhibitors; 920 compounds, 76% hits; further: potency means the concentration at half of the fitted maximal effect
Pol eta inh-2 = confirmation of human DNA polymerase eta inhibitors. Potency, µM, most hits filed as inhibitors. shares compounds with Pol eta inh-1. 2,600 compounds, 64% hits. Pol eta primer extension, TAMRA/BHQ fluorescence, 10 min; further: potency means the concentration at half of the fitted maximal effect
Starred values were filed as active, the others as inactive; i = inactive; u = inconclusive; x = no result given; [ ] = dose if it differs, or a comment. Rows were chosen to be rich in hits. Some 2.8% of all compounds tested hit in one or more screens of this group. Unless noted, the call rests on the fitted dose curve; in most records, active means well fitted curve in the direction sought with a large enough effect; inconclusive means small, poorly fitted or top-dose-only effect, or another doubt; inactive means no such curve, though single readings can be large; an effect the other way counts as inactive or inconclusive.

SMILES	Pol iota inh	Pol beta inh	WRN helicase inh	Pol kappa inh-1	PI5P4Ka inh	Pol eta inh-1	Pol iota confirm	Pol kappa inh-2	Pol eta inh-2	others
C/C(N)=C(/C#N)C(=O)CSc1nnc(NC(C)C)s1	u	-28.3%	u	u	x	28.2µM*	67*	x	67.5*
C/C(=C\C=C(C#N)C#N)c1cc(C#N)c(N)o1	u	8.91µM*	89.1µM*	u	u	u	u	x	42.6*
CCN(CC)S(=O)(=O)c1cccc(C(=O)N/N=C/c2ccc(O)c(O)c2O)c1	u	-2.1%	25.1µM*	u	-69.6*	u	u	x	x
Cc1c(Cl)cnc(NC(=O)COC(=O)C2CC2)c1Cl	-13.8%	x	4.5%[11.6 µM]	-23.8%	-22.6	u	x	x	x
O=C(O)CSc1cc(NS(=O)(=O)c2ccc(Br)cc2)c2ccccc2c1O	7.08µM*	89.1µM*	50.1µM*	89.1µM*	u	35.5µM*	u	u	u
CC(C)N1C(=O)C(=O)N(CC(=O)N2c3ccccc3CC2C)C1=O (stereo not drawn)	x	x	9.7%	x	2.9	-16.9%	x	x	x
COC(=O)c1ccc(/C=C2\CCn3c2nc2cc(C(=O)O)ccc2c3=O)cc1	u	6.7%	-7.0%[57.1 µM]	-3.4%	-15.1	-3.2%	x	x	x
CCOc1nc(Nc2ccc(OC)cc2)nc(OCC)n1	u	1.2%	-34.0%[57.1 µM]	u	-3.0	20µM*	67*	x	u
COc1cccc(-n2c(SCc3cc(=O)oc4cc(O)c(O)cc34)nc3ccccc3c2=O)c1	7.94µM*	3.16µM*	28.2µM*	31.6µM*	-61.0*	3.16µM*	7.52*	x	12*
Cc1ccc(/C=N/NC(=O)NC2CCCCC2)o1	2.6%	-1.2%	1.1%	-4.5%	-1.1	5.9%	x	x	x
Cc1ccc(-n2c(C)nc3oc4ccccc4c(=O)c3c2=O)cc1	u	39.8µM*	u	u	x	79.4µM*	23.8*	x	37.9*
CCn1c2ccccc2c2cc(NC(=O)CSc3nnc(-c4ccc(OC)c(OC)c4)n3N)ccc21	5.3%	0.3%	1.2%	-10.4%	-2.4	4.2%	x	x	x
Cc1cc(NC(=O)CSc2ncnc3sccc23)no1	-0.1%	10.7%	-10.6%	-1.5%	-0.5	-7.4%	x	x	x
CC(=O)NCCCC(=O)NNC1CC(=O)N(c2cccc(Cl)c2)C1=O (stereo not drawn)	46.5%	21.0%	-9.8%	-5.7%	-5.9	2.8%	x	x	x
O=C(Nc1ccc2oc(-c3ccncc3)nc2c1)c1ccc([N+](=O)[O-])o1	u	u	-10.5%	-10.2%	-6.9	u	x	x	x
O=C(CSc1ncnc2c1oc1ccccc12)Nc1nccs1	-16.7%	5.3%	-5.0%	-8.6%	4.4	-12.6%	x	x	x
CC(C)CNC(=O)N1[C@H](c2cccs2)[C@@H](C)C(=O)[C@@H](C)[C@@H]1c1cccs1	26.1%	7.3%	x	-1.2%	x	-5.1%	x	x	x
O=C(O)c1ccc(-c2ccc(/C=C3\NC(=O)N(Cc4ccc(Cl)cc4)C3=O)o2)cc1	28.2µM*	-3.1%	-9.8%[11.6 µM]	u	-5.3	22.4µM*	37.7*	x	26.9*
Cc1cc(/C=C2/C(=N)N3C(c4ccccc4)=CSC3=NC2=O)c(C)n1-c1ccc(Cl)cc1	39.2%	x	0.2%	-3.1%	0.6	-3.9%	x	x	x
CC(=O)Nc1ccc(N=Cc2c(O)c(C(=O)Nc3ccccc3)cc3ccccc23)cc1	7.4%	u	-27.7%[11.6 µM]	5.0%	-13.9	u	29.9*	75.2*	75.7*
CC(=O)Nc1cc(C(=O)CSc2nnc(C3CC3)n2C2CC2)ccc1O	8.91µM*	x	u	35.5µM*	-71.7*	11.2µM*	u	x	75.7*
COc1cccc(C(=O)NCC(=O)N2CCN(c3ccc(C(F)(F)F)cn3)CC2)c1	67.8%	x	7.2%	-4.4%	-4.0	-10.4%	x	x	x
O=C(c1cccc(-n2cccc2)c1)N1CCN(S(=O)(=O)c2c(F)cccc2F)CC1	22.4µM*	u	u	u	-28.0	20µM*	67*	x	75.7*
Cc1cc(=O)oc2c3c(ccc12)OC/C3=N/N	u	30.1%	-13.8%[11.6 µM]	-17.3%	-11.8	u	42.3*	33.6*	30.1*
COc1ccc(NC(=O)C2(C)Cc3c(-c4cccc(C(N)=O)c4)ccnc3O2)cn1 (stereo not drawn)	x	x	4.2%	x	-2.4	x	x	x	x
SMILES	Pol iota inh	Pol beta inh	WRN helicase inh	Pol kappa inh-1	PI5P4Ka inh	Pol eta inh-1	Pol iota confirm	Pol kappa inh-2	Pol eta inh-2	others
Cc1ccc(S(=O)(=O)N2CCCCC2)cc1C(=O)Nc1ccc(S(=O)(=O)Nc2ncccn2)cc1	39.8µM*	u	u	79.4µM*	u	14.1µM*	42.3*	x	30.1*
COc1ccc(NS(=O)(=O)c2cc3[nH]c(=O)c(=O)[nH]c3cc2C)cc1OC	12.6%	-1.4%	x	-8.0%[60.1 µM]	x	-14.1%	x	x	x
CCN1CCN(Cc2c(O)ccc3oc(C)c(C(=O)Nc4ccc(OC)cc4)c23)CC1	18.8%	39.7%	x	20.7%	x	4.2%	x	x	x
O=C(O)c1ccc(COc2ccc3c4c(c(=O)oc3c2)CCC4)o1	u	35.5µM*	u	u	-23.3	7.94µM*	x	x	26.9*	TbPGK inh=18.3µM*
Cn1c2ccccc2c2cc(/C=N/NC(=O)c3cc(O)ccc3O)ccc21	10µM*	10µM*	22.4µM*	50.1µM*	-90.3*	10µM*	u	x	53.6*
COc1ccc(CCNc2ncnc3nc[nH]c23)cc1	0.2%	x	x	4.8%	x	x	x	x	x
Cc1cc(C(F)(F)F)n2nc(-c3ccc(Br)cc3)cc2n1	39.2%	-0.6%	x	9.1%	x	-10.9%	x	x	x
N#Cc1c(NC(=O)c2ccc(Cn3cc(Br)cn3)o2)sc2c1CCCCC2	u	-25.3%	-19.1%	-2.7%	2.2	u	x	x	x
CCCCCCCCCCCCCCCC[n+]1ccc(/C=C/c2c[nH]c3ccccc23)c2ccccc21	i	x	x	95.3%	x	x	x	x	x
N#Cc1c(-c2ccccc2)c(C#N)c2nc3ccccc3n2c1N	15.8µM*	-8.3%	-9.8%[11.6 µM]	-34.8%	-20.5	-6.3%	u	x	x
COc1cc2c(cc1OC)C(=O)C(c1ccc3c(c1)OCO3)CC2 (stereo not drawn)	x	x	5.1%	x	-0.2	-4.7%	x	x	x
